Records with an inconclusive call do not appear. The source made the active and inactive calls. How the source made its calls: active means hit-call score of the fitted dose curve at least 0.9, where 1 is the maximum; inactive means score below 0.9.
Molecular target: Neuropeptide Y receptor type 2 (Homo sapiens) (UniProt P49146)
Assay: ERF_FR_GPCR_hNPY2R: Eurofins (ERF) G Protein-Coupled Receptor (GPCR) Radioligand Binding LeadHunter Assay for human Neuropeptide Y Receptor Y2 Agoniam
Protocol: ERF_FR_GPCR_hNPY2R is a biochemical, single-readout assay that uses extracted gene-proteins in a cell-free assay. Measurements were taken 1 hour after chemical dosing in a 96-well plate. See Y2 Human Neuropeptide Y GPCR Binding (Agonist Radioligand) Assay, Cerep.ERF_FR_GPCR_hNPY2R is an assay component calculated from the ERF_FR_GPCR_hNPY2R assay. It is designed to measure radioligand binding using a type of binding reporter as detected by scintillation counting with radiometry technology.Data from the assay component ERF_FR_GPCR_hNPY2R was analyzed at the assay endpoint, ERF_FR_GPCR_hNPY2R, in the positive analysis fitting direction relative to DMSO as the negative control and baseline of activity. Using a type of binding reporter, gain-of-signal activity can be used to understand changes in binding as they relate to gene NPY2R. To generalize the intended target to other relatable targets, this assay endpoint is annotated to the gpcr intended target family, where the subfamily is neuropeptide Y.
Human cells are incubated for 60 minutes at 37 C with [125I]peptide YY ligand (0.015 nM) and NYP as control inhibitor. Test Sample Requirements: Minimum for 1) Screen: 60 ul of 10 mM stock -OR- 1 mg (pre-weighed) for 10 uM final testing. 2) Dose Response: 90 ul of 10 mM stock -OR- 1 mg (pre-weighed) for a top concentration at 10 uM.

Neuropeptide Y receptor type 2 (Homo sapiens), sequence (P49146 whole entry, looked up): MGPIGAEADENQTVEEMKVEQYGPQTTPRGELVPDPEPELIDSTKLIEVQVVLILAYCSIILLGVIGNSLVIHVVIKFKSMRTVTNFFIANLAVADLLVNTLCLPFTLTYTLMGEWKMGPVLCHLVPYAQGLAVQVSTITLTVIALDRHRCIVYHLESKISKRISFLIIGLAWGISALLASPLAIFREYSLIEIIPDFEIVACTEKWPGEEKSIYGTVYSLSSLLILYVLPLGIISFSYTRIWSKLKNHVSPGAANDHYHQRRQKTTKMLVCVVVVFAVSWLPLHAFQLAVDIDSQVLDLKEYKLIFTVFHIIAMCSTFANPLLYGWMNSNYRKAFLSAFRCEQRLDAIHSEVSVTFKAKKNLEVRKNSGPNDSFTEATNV

Structure (SMILES)	outcome
O=C(/C=C/c1ccc(O)cc1)CC(=O)/C=C/c1ccc(O)cc1	inactive

Source: PubChem BioAssay AID2284166 (EPA ToxCast)
